# Assay results from PubChem BioAssay (NCATS).
# Inconclusive results are not listed. Unmarked numbers belong to inactive results. Activity calls are given as the source filed them. The call rests on the fitted dose curve; in most records, active means well fitted inhibition curve with a large enough effect; inconclusive means small, poorly fitted or top-dose-only effect; inactive means no such curve, though single readings can be large or run the other way.
# Target: Cytochrome P450 3A4 (Homo sapiens) (UniProt P08684)
# Sequence (P08684 whole entry, looked up): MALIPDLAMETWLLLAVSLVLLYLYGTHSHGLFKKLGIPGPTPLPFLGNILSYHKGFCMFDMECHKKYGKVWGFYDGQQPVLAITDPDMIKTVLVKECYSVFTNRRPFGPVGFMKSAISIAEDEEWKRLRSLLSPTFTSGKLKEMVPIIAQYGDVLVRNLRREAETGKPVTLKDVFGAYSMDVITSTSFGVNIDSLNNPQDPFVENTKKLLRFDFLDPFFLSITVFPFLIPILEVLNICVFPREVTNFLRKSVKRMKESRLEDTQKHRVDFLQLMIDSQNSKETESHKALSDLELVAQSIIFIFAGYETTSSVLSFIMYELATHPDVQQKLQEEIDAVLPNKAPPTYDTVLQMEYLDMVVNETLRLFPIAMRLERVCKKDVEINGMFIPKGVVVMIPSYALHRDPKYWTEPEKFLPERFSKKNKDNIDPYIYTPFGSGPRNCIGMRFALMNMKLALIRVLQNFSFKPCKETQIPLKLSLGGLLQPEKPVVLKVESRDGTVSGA
# Experiment: qHTS Assay for Inhibitors and Substrates of Cytochrome P450 3A4 (AID 884); further: nearly all actives have a fitted effect of over 50% in size
# Conditions: recombinant CYP3A4, Luciferin-PPXE luminescence; series mostly up to 57.1 µM; activity change, negative = inhibition: at the top concentration
# Method: NIH Molecular Libraries Screening Centers Network [MLSCN]
# NIH Chemical Genomics Center [NCGC]
# The P450 gene superfamily is involved in the metabolism and clearance of xenobiotics. This assay used human CYP3A4 to measure the dealkylation of luciferin-6' phenylpiperazinylyl (Luciferin-PPXE; […]) to luciferin. The luciferin is then measured by luminescence after the addition of a luciferase detection reagent. Luciferin-PPXE concentration in the assay was equal to its KM for CYP3A4. Inhibitors and some substrates limit the production of luciferin, and decrease measured luminescence.
# NCGC Assay Protocol Summary:
# Two uL of enzyme and substrate mix (final concentrations: 20nM CYP3A4, 25uM Luciferin-PPXE, 200mM KPO4) were dispensed into a white, solid bottom 1536-well microtiter plate. 23nL of compound was transferred by a pin tool. The plate was incubated at RT for 10 min. Two uL of an NADPH regeneration solution (Promega supplied reagent) was dispensed and the reaction was allowed to continue for 60 min at RT. Then the reaction was stopped by reconstituted luciferin detection buffer. After another 20 min of incubation the plate was read on the ViewLux (Perkin Elmer) at 60 sec exposure and 2x2 binning. This protocol was carried out with Promega-Glo reagents and further information can be found at http://www.promega.com/tbs/tb325/tb325.pdf. Data were normalized to the to AC100 inhibition (57 uM ketoconazole).
# Keywords: P450, CYP3A4, Luciferase, MLSMR, MLSCN, NIH Roadmap, qHTS, NCGC
# On the % scale 0 is the no-effect control and ±100 the full control effect; potency means the concentration at half of the fitted maximal effect.
SMILES,Potency,"activity change, negative = inhibition"
COc1ccc(CNc2ncnc3ccc(-c4ccc(N(C)C)cc4)cc23)c(OC)c1,3.98 µM (active),
CN(Cc1ccco1)c1ncncc1-c1ccc2c(c1)OCO2,1.26 µM (active),
COc1cccc(-c2nc(Nc3ccncc3)c3ccccc3n2)c1,2.51 µM (active),
CN(Cc1ccco1)c1ncncc1-c1cccnc1,2.51 µM (active),
CC(=O)OC1c2c(ccc3ccc(=O)oc23)OC(C)(C)C1OC(=O)CC(C)C (stereo not given),20 µM (active),
CC(=O)O[C@]1(C(C)=O)CC[C@@H]2[C@@H]3C=C(Cl)C4=CC(=O)[C@H]5C[C@@H]5[C@]4(C)[C@H]3CC[C@]21C,inactive,
Cc1ccccc1-c1ccc2ncnc(N(C)C)c2c1,3.16 µM (active),
NC(=O)c1ccccc1-c1nc(-n2ccnc2)c2ccccc2n1,3.98 µM (active),
COCCNc1ncnc2ccc(-c3ccc(N(C)C)cc3)cc12,7.94 µM (active),
Cc1cnc(CNc2ncncc2-c2cccc(NS(C)(=O)=O)c2)cn1,3.16 µM (active),
CC(C)(S)[C@H](N)C(=O)O,,18.6%
COc1ccc2[nH]cc(CCNc3nc(-c4ccc(N(C)C)cc4)nc4ccccc34)c2c1,2.51 µM (active),
COc1ccc2[nH]cc(CCNc3ccnc(-c4ccccc4C)n3)c2c1,3.16 µM (active),
CN(Cc1ccco1)c1ncncc1-c1ccccc1C(F)(F)F,1.26 µM (active),
O=c1c(-c2ccc(Cl)cc2)nc2cnc(N3CCOCC3)nc2n1CCc1ccccc1,,83.3%
COc1ccc(CNc2ccnc(-c3ccccc3CN(C)C)n2)c(OC)c1,5.01 µM (active),
COc1ccc(CNc2ccnc(-c3ccc(C(=O)N(C)C)cc3)n2)c(OC)c1,3.98 µM (active),
COC(=O)N1CCC2(CC1)CCN(c1ccccn1)CC2,,99.4%
CN1CCN(c2ncc3nc(-c4ccc(Cl)cc4)c(=O)n(Cc4ccc(F)cc4)c3n2)CC1,,75.7%
Cn1cccc1C(=O)N1CCC2(CC1)CCN(C(c1ccccc1)c1ccccc1)CC2,,270%

SMILES,Potency,"activity change, negative = inhibition"
C=C[C@](C)(O)CCC1C(=C)CC(OC(C)=O)C2C(C)(C)CCCC12C (stereo not given in full),2.51 µM (active),
CC(=O)NCCNc1nc(-c2ccc3c(c2)OCO3)nc2ccccc12,3.98 µM (active),
CN(Cc1ccco1)c1nc(-c2ccc3c(c2)OCO3)nc2ccccc12,1.58 µM (active),
C=CC(C)(O)CCC=C(C)C (stereo not given),,-14.1%
COc1ccccc1-c1ccc2ncnc(NCCN3CCOCC3)c2c1,7.94 µM (active),
COc1cccc(-c2nc(NCc3cccs3)c3ccccc3n2)c1,3.16 µM (active),
N#Cc1cccc(-c2cncnc2NCc2cccnc2)c1,1.26 µM (active),
COc1ccc(CNc2ncncc2-c2cccc(NS(C)(=O)=O)c2)c(OC)c1,0.251 µM (active),
COc1cccc(-c2nccc(NCc3ccccc3)n2)c1,3.98 µM (active),
CS(=O)(=O)Nc1cccc(-c2ccc3ncnc(Nc4ccc(F)cc4)c3c2)c1,7.94 µM (active),
COc1ccccc1-c1cncnc1NCc1cccs1,0.398 µM (active),
Nc1ccccc1C(=O)CC(N)C(=O)O (stereo not given),inactive,
COc1ccccc1CNc1ncncc1-c1ccccc1OC,0.199 µM (active),
O=C(c1ccco1)N1CCC2(CC1)CCN(c1ccccn1)CC2,,57.6%
COc1ccc(CNc2nc(-c3cccc(C#N)c3)nc3ccccc23)c(OC)c1,2.51 µM (active),
COc1cccc(-c2cncnc2NCc2cccc(C)c2)c1,0.398 µM (active),
COc1ccc2[nH]cc(CCNc3ncnc4ccc(-c5ccccc5CN(C)C)cc34)c2c1,1.58 µM (active),
COc1cccc(Cn2c(=O)cnc3cnc(Oc4cccc(Cl)c4)nc32)c1,5.01 µM (active),
C[C@@](N)(Cc1ccc(O)cc1)C(=O)O,,1.13%
O=c1c(-c2ccccc2)coc2cc(O)cc(O)c12,20 µM (active),
